Screens deposited in PubChem BioAssay by several laboratories.
This is a sample that favours compounds with a hit; in the whole collection about 3.7% have one here.
BoNT A protease: BoNT/A light chain protease inhibitors, primary screen, biochemical, flow cytometry, MLPCN library; inhibition, % at 10 µM; 360,000 compounds, 0.17% hits; Botulinum neurotoxin type A light chain protease (Clostridium botulinum A str. ATCC 3502); multiplex microsphere protease substrate cleavage; further: plate controls were buffer without enzyme for full effect and enzyme alone for no effect
Bead autofluor: compound fluorescence in toxin protease inhibitor counterscreen; 360,000 compounds, 3.1% hits; fluorescence intensity (concentration not given with the values); AID 624483; compound autofluorescence counterscreen, microsphere flow cytometry; hits give high values; in the data active means fluorescence intensity above about 16000; inconclusive means no clear call, values can overlap the other calls
Anthrax LF prot: Bacillus anthracis LF protease inhibitors, primary screen, biochemical, multiplex microsphere, MLPCN library | inhibition, % at 10 µM | 360,000 compounds, 0.12% hits | Lethal factor (Bacillus anthracis), P15917 | multiplex microsphere protease cleavage assay; further: plate controls were buffer without enzyme for full effect and enzyme alone for no effect
BoNT-F LC inh: BoNT/F light chain protease inhibitors, primary screen, biochemical, flow cytometry, MLPCN library | Botulinum neurotoxin type F light chain protease (Clostridium botulinum) | Multiplex microsphere protease cleavage assay | inhibition, % at 10 µM | 360,000 compounds, 0.22% hits; in the data active means inhibition above about 35%, passing the limit was not always enough; inconclusive means no clear call, values can overlap the other calls; further: plate controls were buffer without enzyme for full effect and enzyme alone for no effect
MazF activator: activators of E. coli MazEF toxin-antitoxin RNase, primary screen, biochemical, fluorescence, uHTS. FAM/BHQ RNA-DNA oligo cleavage fluorescence, 5 h. activation, % at 20 µM. 350,000 compounds, 0.32% hits; in the data active means activation above about 50%
Target sequence (P0AE70 whole entry, looked up): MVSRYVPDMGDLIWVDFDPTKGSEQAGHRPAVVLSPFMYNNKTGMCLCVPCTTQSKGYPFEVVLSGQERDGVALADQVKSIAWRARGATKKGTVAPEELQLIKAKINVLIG
* marks the source's active call; other numbers are inactive results; ? = inconclusive; · = no result shown. Unless noted, no stated cut-off is given here; in the data, active means inhibition above about 30%; inconclusive means no clear call, values can overlap the other calls; inactive means below that.

SMILES | BoNT A protease | Bead autofluor | Anthrax LF prot | BoNT-F LC inh | MazF activator
NC(N)=NN=C(c1ccc(F)cc1)c1ccc(C(F)(F)F)cc1 | -2 | 3542 | -9 | -42 | 26
COc1ccc(OC)c(S(=O)(=O)NCC(c2cccs2)N2CCc3ccccc3C2)c1 (configuration not stated) | 0 | 5879 | 2 | 0 | 1
O=C(NC1CCCC1)C(c1ccc(F)cc1)N(Cc1ccccc1)C(=O)c1csnn1 (configuration not stated) | -2 | 3628 | -1 | -11 | 7
COc1ncnc2c1oc1nc(CC(C)C)c3c(c12)CC(C)(C)OC3 | 0 | 23399* | -5 | -2 | -14
COC(=O)C1=C(C)C(c2cccs2)NC(=O)N1C (configuration not stated) | ? | 16502* | -3 | 0 | -1
CC1(C)NC(=O)N(CC(=O)O)C1=O | -2 | 17429* | -4 | -4 | -1
CCCCCCC(C)OC(=O)c1ccccc1C(=O)O (configuration not stated) | 1 | 3516 | 12 | 35* | 4
O=C(NCc1cccc(Cl)c1)c1cccnc1 | ? | 18154* | -2 | -9 | -6
COc1ccc(C2C(C(=O)c3sc(C)nc3C)=C(O)C(=O)N2CCCn2ccnc2)cc1 (configuration not stated) | 1 | 3948 | 1 | 2 | 11
COc1ncnc2sc(-c3ccccc3)cc12 | -4 | 8513 | -7 | -30 | -2
O=C1c2ccccc2C(=Nc2ccccc2)C1c1cccc(Br)c1 (configuration not stated) | 1 | 21729* | -10 | -2 | -11
C#CCNc1cc(C)nc2ncnn12 | ? | 24731* | 0 | -5 | 9
CC(=O)c1cc(NC(=O)c2cccc(C(F)(F)F)c2)c(=O)oc1/C=C/N(C)C | ? | 23755* | -1 | -12 | 180*
O=C(O)Cn1nnnc1SCC(=O)Nc1ccccc1F | 0 | 4688 | 2 | 3 | -4
NC(COCc1ccccc1)c1csc(Nc2ccc(C(=O)c3ccccc3)cc2)n1 (configuration not stated) | 0 | 3766 | -9 | -18 | ·
Cc1nnc(SCC(=O)Nc2cccc(S(=O)(=O)N3CCCC3)c2)n1C1CC1 | 0 | 3632 | 1 | -2 | 5
Cc1cc(NC(=O)C2CC(=O)OC2c2ccccc2)no1 (configuration not stated) | -1 | 23968* | 0 | -5 | 1
O=C(Cn1cc(C(F)(F)F)ccc1=O)Nc1ccc2c(c1)OCO2 | 0 | 3917 | 4 | 1 | 2
COc1ccc(CCNC(=O)c2cc(CC(C)C)on2)cc1OC | 4 | 6833 | 6 | -2 | 8
CCn1cc(C(=O)C(F)(F)F)c2ccccc21 | 1 | 22281* | 0 | 2 | -3
O=S1(=O)CC(N2CCN(CCO)CC2)CN1C1CCCCC1 (configuration not stated) | 1 | 5912 | -5 | 2 | ·
CC1(C)CC(CCC(=O)Nc2ccc(S(N)(=O)=O)cc2)C(=O)O1 (configuration not stated) | ? | 22673* | -2 | -3 | -3
COC(=O)[C@]1(C)N[C@H](CN(C)S(=O)(=O)c2ccc(C)cc2)[C@@H]2C(=O)N(Cc3ccccc3)C(=O)[C@@H]21 | 1 | 3672 | -5 | -2 | 5
COc1ccc(C(=O)NC(=S)N(Cc2ccccc2)Cc2ccccc2)cc1 | 0 | 16570* | -6 | -2 | 0
COc1cc2nc(CN3CCN(S(=O)(=O)c4ccccc4[N+](=O)[O-])CC3)[nH]c(=O)c2cc1OC | 0 | 3328 | 6 | -3 | 8
SMILES | BoNT A protease | Bead autofluor | Anthrax LF prot | BoNT-F LC inh | MazF activator
COc1ccc(NC(=O)CSc2nnc(Cc3cccn3C)n2CCc2ccccc2)c(OC)c1 | -1 | 7844 | -4 | 1 | 0
CSCCC(NC=O)C(=O)NC(C)C(=O)O (configuration not stated) | 0 | 5321 | -4 | 5 | 0
COc1cc(NC(=O)c2ccco2)ccc1NC(=O)C(C)C | ? | 21437* | -3 | -7 | 3
Cc1cc(C)n(-c2nc3ccccc3nc2N2CCCC2)n1 | 3 | 19617* | 1 | 4 | 4
O=C(NC(c1ccc(F)cc1)c1ccc2ccccc2n1)C1CCN(CCOc2ccc(Cl)cc2)CC1 (configuration not stated) | 0 | 3320 | -6 | -10 | ·
Cc1noc(C)c1C(=O)N1CCC(Cc2ccccc2)CC1 | ? | 22708* | 1 | 1 | -2
